# Source: PubChem
# This is a sample that favours compounds with a hit; in the whole collection about 3.3% have one here.
# USP1 inh: Inhibitors of USP1/UAF1: Primary Screen | Ubiquitin carboxyl-terminal hydrolase 1 (Homo sapiens), O94782 | recombinant USP1/UAF1, Ub-Rhodamine cleavage fluorescence | Potency, µM (doses to about 57.1 µM), without a hit: at the top dose activity change, negative = inhibition, actives largely listed as inhibitors | hit rate 0.23% among 390,000; further: potency means the concentration at half of the fitted maximal effect; nearly all actives have a fitted effect of over 60% in size
#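 1 nM enzyme complex + cpd, 15 min RT; start with Ub-Rho 150nM final; kinetic fluorescence ex 480/em 540, 6 reads q60 s. Buffer 50mM HEPES pH 7.8, 0.5mM EDTA, 0.1 mg/ml BSA, 1mM TCEP, 0.01% Tween-20.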
# WRN inhibitor: qHTS for Inhibitors of WRN Helicase | WRN helicase unwinding, fluorescent forked duplex, kinetic | Potency, µM (top dose mostly 114 µM), for the others: at the top dose activity change, negative = inhibition, hits mostly inhibitors | hit rate 0.46% among 360,000 | AID 651768, 2012; further: potency means the concentration at half of the fitted maximal effect; nearly all actives have a fitted effect of over 55% in size
#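 WRN at 20 nM final preincubated with compound 15 min at room temperature; reaction started with 100 nM fluorophore/quencher forked duplex oligonucleotide and 2 mM ATP final. Unwinding followed kinetically by red fluorescence (ex 525, em 598 nm).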
# PLK1 PBD inh: qHTS for Inhibitors of PLK1-PDB (polo-like kinase 1 - polo-box domain): Primary Screen; Plk1 PBD binding of FITC phosphopeptide, fluorescence polarization; AID 720504, 2013; Serine/threonine-protein kinase PLK1 (Homo sapiens), P53350; Potency, µM, without a hit: max response, negative = inhibition, most hits filed as inhibitors; hit rate 2.8% among 360,000; further: potency means the concentration at half of the fitted maximal effect; series mostly up to about 57 µM; nearly all actives have a fitted effect of over 65% in size
# USP2a block: qHTS Assay for Inhibitors of Ubiquitin-specific Protease USP2a Using CHOP2 as the Reporter | USP2 core, Ub-CHOP2 coupled fluorogenic reporter, 485/531 | Potency, µM (series often up to 38.3 µM), for the others: top-dose activity change, negative = inhibition, usual class: inhibitors | hit rate 0.01% among 330,000;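 further: potency means the concentration at half of the fitted maximal effect; plate controls were DMSO wells for no effect and full inhibition by NEM control for full effect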
#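 USP2 core (10nM final) preincubated 30min RT with compound in 20mM Tris-HCl pH 8.0, 2mM CaCl2, 2mM beta-mercaptoethanol, 0.05% CHAPS; 25nM Ub-CHOP2 plus 25nM reporter substrate added, fluorescence (Ex485/Em531) read after 60min.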
# PI5P4Ka inh: qHTS for Inhibitors of phosphatidylinositol 5-phosphate 4-kinase (PI5P4K); Phosphatidylinositol 5-phosphate 4-kinase type-2 alpha (Homo sapiens), P48426; PI5P4Kalpha enzyme, ADP-Glo luminescence, 60 min; active compounds read low; max response, %; hit rate 1.2% among 330,000; AID 652105, 2013; active means max response of -50% or lower; inconclusive means between -30% and -50%; inactive means -30% or higher; further: value at the top dose of about 77 µM
# Target sequence (P48426 whole entry, looked up): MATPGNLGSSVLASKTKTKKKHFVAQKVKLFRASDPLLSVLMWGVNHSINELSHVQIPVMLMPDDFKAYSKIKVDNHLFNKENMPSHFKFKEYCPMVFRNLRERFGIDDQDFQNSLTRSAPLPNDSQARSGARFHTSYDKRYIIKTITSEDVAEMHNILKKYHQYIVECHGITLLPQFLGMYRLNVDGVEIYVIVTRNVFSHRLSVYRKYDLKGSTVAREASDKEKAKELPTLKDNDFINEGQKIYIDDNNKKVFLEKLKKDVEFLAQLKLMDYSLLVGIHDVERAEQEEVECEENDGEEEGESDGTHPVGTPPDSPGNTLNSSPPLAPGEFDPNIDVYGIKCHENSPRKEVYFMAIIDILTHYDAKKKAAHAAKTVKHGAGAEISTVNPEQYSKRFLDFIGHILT
#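 ADP-Glo luminescence end-point read after a 60 min room-temperature kinase reaction of PI5P4Kalpha plus substrate, initiated with ATP at 5 microM final. Buffer: 0.038 M HEPES pH 7.4, EGTA, 0.1% CHAPS, 5% DMSO.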
# Starred values were filed as active, the others as inactive; u = inconclusive; x = not tested or not shown; [ ] = dose if it differs, or a comment. Unless noted, the call rests on the fitted dose curve; in most records, active means well fitted curve in the direction sought with a large enough effect; inconclusive means small, poorly fitted or top-dose-only effect, or another doubt; inactive means no such curve, though single readings can be large; an effect the other way counts as inactive or inconclusive. Unless noted, on the % scale 0 is the no-effect control and ±100 the full control effect.
SMILES,USP1 inh,WRN inhibitor,PLK1 PBD inh,USP2a block,PI5P4Ka inh
O=C(O)/C=C\c1cccc(-n2nnnc2SCc2ccccc2F)c1,-10.7%,-9.9%[57.1 µM],-4.5%,2.4%,-83.4*
COc1cccc(CNCCNC(=O)c2ccco2)c1OC,-3.2%,4.0%,18.9µM*,0.2%,-7.6
CCOC(=O)c1c(NC(=O)c2ccccc2C)sc2c1CCCC2,-16.2%,x,x,x,x
Cc1ccc(C)c(N2C(=N)S/C(=C\c3ccc(-c4ccccc4C(=O)O)o3)C2=O)c1,-26.0%,u,u,1.4%,-51.5*
Cc1ccc(NC(=O)C2CCCN2S(=O)(=O)c2cccc3cccnc23)cc1C (stereo not given),-26.8%,x,x,x,x
C=CCC(NCc1ccccc1)c1ccc(Cl)cc1 (stereo not given),8.3%,-6.2%,-1.8%,1.2%,10.1
O=C(O)c1[nH]c2ccccc2c1C(c1cc(Br)ccc1O)c1c(C(=O)O)[nH]c2ccccc12,u,2.7%[11.6 µM],16.8µM*,-8.6%,1.0
CCN(CC)CCCNC(=O)CNC(=S)N(CCCN1CCOCC1)Cc1cccs1,-8.7%,14.0%,18.9µM*,1.9%,-16.8
Cc1ccc(NC(=O)Cn2c(=O)n(Cc3ccc4c(c3)OCO4)c(=O)c3ccc(C(=O)NC4CCCCC4)cc32)cc1,-27.9%,x,x,x,x
Cn1c(SCC(=O)Nc2ccccc2Br)nnc1-c1cnccn1,-16.4%,-0.7%,-9.5%,0.8%,2.3
CC1=C(C(N)=O)C(c2cccs2)NC(=S)N1 (stereo not given),5.4%,-3.6%,26.7µM*,1.6%,-25.5
C=CCC(NCc1ccccc1)c1ccc(C)o1 (stereo not given),-15.3%,8.1%,10.6µM*,x,-17.3
COc1cccc(C(c2sc3nc(-c4ccco4)nn3c2O)N2CCOCC2)c1 (stereo not given),-9.9%,x,x,x,x
COc1cccc(C(=O)Nc2ccc(-c3nc4ccccc4s3)cc2Cl)c1,-4.6%,x,x,x,x
CC(=O)c1ccc(NC(=O)c2ccc(-c3nc(COc4ccc(C)cc4)c(C)o3)cc2)cc1,7.4%,x,x,x,x
N#CC1=C(N)Oc2n[nH]c(-c3cccs3)c2C1C1C=CCCC1 (stereo not given),-3.2%,-1.4%,-10.0%,1.3%,-52.1*
O=c1[nH][nH]c(=S)n1C1CCCCC1,-12.3%,56.2µM*,2.99µM*,-0.6%,-69.4*
O=C(O)c1cc(S(=O)(=O)Nc2cc(Cl)ccc2Oc2ccccc2)ccc1O,-23.6%,2.1%,u,-2.9%,-12.1
O=C(NCc1ccco1)C1CC(=O)N(c2ccc(O)cc2)C1 (stereo not given),-12.6%,-20.5%,3.36µM*,-0.2%,u
COc1ccc(N2C(=O)[C@@H]3[C@H](C2=O)[C@H]2c4ccccc4C=CN2[C@@H]3C(C)=O)cc1,15.8µM*,-12.0%,u,3.5%,-12.5
S=c1[nH]nc(-c2ccco2)n1/N=C/c1ccc(Cl)c(Cl)c1,-3.6%,-31.8%[57.1 µM],9.47µM*,0.0%,-1.0
CCOc1ccccc1C1CC(=O)NC2=C1C(=O)CC(C)(C)C2 (stereo not given),-22.8%,4.1%,26.7µM*,-0.2%,-0.4
CC(Oc1ccccc1)C(=O)Nc1ccc(S(=O)(=O)N2CCN(C)CC2)cc1 (stereo not given),-9.1%,9.4%,-6.2%,0.9%,-3.8
CC(=O)c1ccc(NS(=O)(=O)c2ccc(N)cc2)cc1,-1.0%,1.5%,29.9µM*,3.3%,-16.6
Fc1ccccc1Nc1n[nH]c(=S)s1,-32.2%,-15.9%,29.9µM*,0.0%,-74.0*
COc1ccc(CNC(=O)CCc2c(C)nn(-c3ccc(N4CCCCC4)nn3)c2C)c(OC)c1,10.6%,x,x,x,x
Cc1ccc(S(=O)(=O)N2CCCCC2)cc1NC(=O)Cn1cnnn1,3.8%,-8.4%,-7.4%,-1.6%,5.0
